Laboratory results as given in PubChem BioAssay (Tox21).
A number with no mark means an inactive call. Records with an inconclusive call do not appear. Active and inactive are the calls of the source. Unless noted, the call rests on the fitted dose curve; in most records, active means well fitted curve in the direction sought with a large enough effect in the repeat runs; inconclusive means weak or mixed curves; inactive means no such curve, though single readings can be large; an effect the other way counts as inactive or inconclusive.

Key:
[1] = qHTS assay to identify small molecule antagonists of the estrogen related receptor (ERR) signaling pathway from Tox21 library - cell viability counter screen (AID 1224834); further: nearly all actives have a fitted effect of over 30% in size; further: potency means the concentration at half of the fitted maximal effect
Outline: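 Viability readout (CellTiter-Fluor fluorescence, 30 min at 37 C) multiplexed with the ERR assay; cells treated 17.5 h at 37 C with compounds delivered in DMSO.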

[2] = qHTS assay to identify small molecule agonists of the constitutive androstane receptor (CAR) signaling pathway - cell viability counter screen (AID 1224836); further: nearly all actives have a fitted effect of over 45% in size; further: potency means the concentration at half of the fitted maximal effect
Outline: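 Fluorescence from CellTiter-Fluor indicates live cells after 23 h exposure. The human hepatoma line expresses hCAR and a CYP2B6-2.2kb reporter. Incubation medium contains 0.75 uM PK11195 (final).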

[3] = qHTS assay to identify small molecule antagonists of the constitutive androstane receptor (CAR) signaling pathway - cell viability counter screen (AID 1224837); further: nearly all actives have a fitted effect of over 45% in size; further: potency means the concentration at half of the fitted maximal effect
Outline: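 Fluorescence from CellTiter-Fluor served as the viability signal. Human hepatoma HepG2 cells stably bearing hCAR and CYP2B6-2.2kb received compound plus CITCO (50 nM final) for 23 hr.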

[4] = target: Nuclear receptor subfamily 1 group I member 3 (Homo sapiens) (UniProt Q14994); assay: qHTS assay to identify small molecule antagonists of the constitutive androstane receptor (CAR) signaling pathway (AID 1224838);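 further: HepG2 cells stably expressing hCAR with CYP2B6 luciferase reporter stimulated by CITCO; nearly all actives have a fitted effect of over 40% in size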; further: potency means the concentration at half of the fitted maximal effect
Outline: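 Quantitative HTS in double-stable HepG2-CYP2B6-hCAR cells. After 4 h plating, cells get compound (15 concentrations) and CITCO at 50 nM final, incubate 24 h at 37 C, then ONE-Glo luminescence is read.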

[5] = target: Nuclear receptor subfamily 1 group I member 3 (Homo sapiens) (UniProt Q14994); assay: qHTS assay to identify small molecule agonists of the constitutive androstane receptor (CAR) signaling pathway (AID 1224839);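 further: HepG2 cells stably carrying human CAR and a CYP2B6 luciferase reporter; on the % scale 0 is the no-effect control and ±100 the full control effect; nearly all actives have a fitted effect of over 15% in size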
Outline: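 Stable hCAR/CYP2B6-2.2kb HepG2 line in DMEM with 10% FBS; compounds (15 concentrations) and 0.75 uM PK11195 final, 24 h at 37 C/5% CO2, then ONE-Glo luminescence after 30 min.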

[6] = qHTS assay to identify small molecule antagonists of the estrogen related receptor signaling pathway with the pleiotropic PPARgamma coactivator (PGC) from Tox21 10K library (AID 1224841; call rule not given here; further: actives are mostly falling curves and most rising ones were filed inactive; nearly all actives have a fitted effect of over 50% in size; further: potency means the concentration at half of the fitted maximal effect)
Outline: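 Compound exposure ran 18 hours at 37 C in PGC/ERR cells (2,000/well) that had first rested 6 hours in a 37 C/5% CO2 incubator. Luciferase activity was then detected with One-Glo after a 30-minute room-temperature step.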

[7] = qHTS assay to identify small molecule agonists of the estrogen related receptor signaling pathway with the pleiotropic PPARgamma coactivator (PGC) from Tox21 10K library (AID 1224842); further: nearly all actives have a fitted effect of over 15% in size; further: potency means the concentration at half of the fitted maximal effect; on activation: on the % scale 0 is the no-effect control and ±100 the full control effect
Outline: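 Luminescence from One-Glo (30 min, room temperature) measured after PGC/ERR cells had 18 h at 37 C with pinned compound (23 nL in DMSO). Cells had been seeded at 2,000 per well and pre-incubated 6 h.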

[8] = target: Thyrotropin receptor (Homo sapiens) (UniProt P16473); assay: qHTS assay to identify small molecule agonists of the thyroid stimulating hormone receptor (TSHR) signaling pathway (AID 1224843; calls by dose curve; further: on the % scale 0 is the no-effect control and ±100 the full control effect; nearly all actives have a fitted effect of over 45% in size)
Outline: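 Screening of the Tox21 10K collection used HEK293 cells engineered with TSHR at 800 cells per well. After a 30-min room-temperature compound exposure, HTRF cAMP reagents were added and fluorescence recorded 1 h later.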

[9] = qHTS assay to identify small molecule agonists of the hypoxia (HIF-1) signaling pathway - cell viability counter screen (AID 1224844; calls by dose curve; further: nearly all actives have a fitted effect of over 50% in size; further: potency means the concentration at half of the fitted maximal effect)
Outline: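 Luminescent ATP content (CellTiter-Glo, 30 min, room temperature) served as the viability measure in HRE-bla ME-180 cells exposed to compounds for 17 hrs in low-serum medium (0.5% dialyzed FBS).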

[10] = qHTS assay to identify small molecule antagonists of the estrogen related receptor (ERR) signaling pathway from Tox21 library (AID 1224848); further: potency means the concentration at half of the fitted maximal effect; nearly all actives have a fitted effect of over 50% in size
Outline: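 Antagonist-mode screen of the Tox21 10K library in an NTP-provided ERR reporter cell line; 18 h compound exposure at 37 C, luminescence measured with ONE-Glo.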

[11] = qHTS assay to identify small molecule agonists of the estrogen related receptor (ERR) signaling pathway from Tox21 library (AID 1224849; calls by dose curve; further: on the % scale 0 is the no-effect control and ±100 the full control effect; nearly all actives have a fitted effect of over 15% in size); conditions: ERR reporter cell line, ONE-Glo luciferase, 18 h; at 92.4 µM (top of the series) unless noted
Outline: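 We plated ERR reporter cells, waited 6 h, added compounds in DMSO by pin tool and incubated them 18 h at 37 C. ONE-Glo was then added and luminescence read after 30 min.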

[12] = qHTS RealTime-Glo MT Cell Viability Assay in HepG2 cells - 24 hour (AID 1224867); further: nearly all actives have a fitted effect of over 50% in size; further: potency means the concentration at half of the fitted maximal effect
Outline: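 qHTS, HepG2, 600 cells/well, RealTime-Glo (NanoLuc + prosubstrate) added with cells; 5 h preincubation; DMSO compound addition; 37 C; luminescence at 0/8/16/24/32/40 h.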

[13] = qHTS RealTime-Glo MT Cell Viability Assay in HEK293 cells - 32 hour (AID 1224868); further: nearly all actives have a fitted effect of over 50% in size; further: potency means the concentration at half of the fitted maximal effect
Outline: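 Assay medium contained NanoLuc luciferase plus cell-permeant prosubstrate, added with HEK293 cells at 600 cells/well. After 5 h at 37 C/5% CO2 compounds were added; plates stayed at 37 C for 40 h with serial luminescence reads.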

[14] = A CellTox Green Cytotoxicity Assay to monitor cytotoxicity in HEK293 cells - 0 hour (AID 1224869)
Outline: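 Each value comes from one timepoint of a single continuous run in which HEK293 cells with CellTox Green were exposed to compound for up to 40 h at 37 C, dye fluorescence rising with cell death.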

[15] = qHTS RealTime-Glo MT Cell Viability Assay in HepG2 cells - 40 hour (AID 1224870); further: nearly all actives have a fitted effect of over 50% in size; further: potency means the concentration at half of the fitted maximal effect
Outline: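 Real-time viability: cells seeded at 600 per well together with NanoLuc and cell-permeant prosubstrate, compounds added after 5 h incubation. Luminescence tracked at 0, 8, 16, 24, 32 and 40 h of exposure.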

[16] = qHTS assay to identify small molecule antagonists of the estrogen related receptor signaling pathway with the pleiotropic PPARgamma coactivator (PGC) from Tox21 10K library - cell viability counter screen (AID 1224840; active means well fitted cell-killing curve with a large enough effect in the repeat runs, not every such curve was filed as active; further: nearly all actives have a fitted effect of over 40% in size; further: potency means the concentration at half of the fitted maximal effect)
Outline: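 Compounds in DMSO, alongside positive and negative controls, were pinned onto PGC/ERR cells (2,000 per well). Exposure lasted 17.5 hours at 37 C, followed by a 30-minute CellTiter-Fluor incubation and fluorescence reading.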

[17] = qHTS assay to identify small molecule agonists of H2AX - cell viability counter screen (AID 1224847; calls by dose curve; further: nearly all actives have a fitted effect of over 30% in size; further: potency means the concentration at half of the fitted maximal effect)
Outline: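 Viability of CHO-K1 (wild type) cells after 3 hr compound exposure was measured by CellTiter-Glo luminescence.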

[18] = target: Luciferin 4-monooxygenase (Photinus pyralis) (UniProt P08659); assay: qHTS assay to identify small molecule inhibitors of firefly luciferase (AID 1224835); further: nearly all actives have a fitted effect of over 25% in size; further: potency means the concentration at half of the fitted maximal effect
Outline: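 Inhibition of purified Photinus luciferase is measured by luminescence. Substrate levels (D-luciferin, ATP) sit at their KM values. Each compound is tested in a concentration series.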

[19] = qHTS assay to identify small molecule agonists of H2AX (AID 1224845; active means well fitted activation curve with a large enough effect in the signal ratio in the repeat runs, not every such curve was filed as active; the % refers to the signal ratio; further: on the % scale 0 is the no-effect control and ±100 the full control effect)
Outline: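 Phospho-H2AX Ser139 measured by HTRF (ex 320 nm; em 665 and 620 nm) after 24 hr antibody incubation. Compounds, 15 concentrations, 0.76% DMSO, were applied to CHO-K1 cells for 3hr at 37C before lysis.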

[20] = qHTS assay to identify small molecule agonists of the hypoxia (HIF-1) signaling pathway (AID 1224846; active means well fitted activation curve with a large enough effect in the signal ratio in the repeat runs, not every such curve was filed as active; the % refers to the signal ratio; further: on the % scale 0 is the no-effect control and ±100 the full control effect)
Outline: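 Measured by blue/green FRET after loading CCF4-AM: beta-lactamase expressed from a hypoxia response element in ME-180 cells. Test agents were delivered in DMSO and left 17 hrs; cells had been plated 5 hrs earlier in low-serum (0.5% dialyzed FBS) medium.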

Nuclear receptor subfamily 1 group I member 3 (Homo sapiens), sequence (Q14994 whole entry, looked up): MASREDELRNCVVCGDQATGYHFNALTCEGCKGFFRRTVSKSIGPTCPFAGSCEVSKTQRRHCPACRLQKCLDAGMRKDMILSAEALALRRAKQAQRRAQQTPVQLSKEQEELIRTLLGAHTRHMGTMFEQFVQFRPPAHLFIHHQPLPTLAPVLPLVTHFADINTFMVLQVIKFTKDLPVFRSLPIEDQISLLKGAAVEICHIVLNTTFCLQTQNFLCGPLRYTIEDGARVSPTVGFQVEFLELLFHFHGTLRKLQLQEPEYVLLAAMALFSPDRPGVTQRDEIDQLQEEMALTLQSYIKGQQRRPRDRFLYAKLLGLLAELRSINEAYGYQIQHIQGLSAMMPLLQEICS
Thyrotropin receptor (Homo sapiens), sequence (P16473 whole entry, looked up): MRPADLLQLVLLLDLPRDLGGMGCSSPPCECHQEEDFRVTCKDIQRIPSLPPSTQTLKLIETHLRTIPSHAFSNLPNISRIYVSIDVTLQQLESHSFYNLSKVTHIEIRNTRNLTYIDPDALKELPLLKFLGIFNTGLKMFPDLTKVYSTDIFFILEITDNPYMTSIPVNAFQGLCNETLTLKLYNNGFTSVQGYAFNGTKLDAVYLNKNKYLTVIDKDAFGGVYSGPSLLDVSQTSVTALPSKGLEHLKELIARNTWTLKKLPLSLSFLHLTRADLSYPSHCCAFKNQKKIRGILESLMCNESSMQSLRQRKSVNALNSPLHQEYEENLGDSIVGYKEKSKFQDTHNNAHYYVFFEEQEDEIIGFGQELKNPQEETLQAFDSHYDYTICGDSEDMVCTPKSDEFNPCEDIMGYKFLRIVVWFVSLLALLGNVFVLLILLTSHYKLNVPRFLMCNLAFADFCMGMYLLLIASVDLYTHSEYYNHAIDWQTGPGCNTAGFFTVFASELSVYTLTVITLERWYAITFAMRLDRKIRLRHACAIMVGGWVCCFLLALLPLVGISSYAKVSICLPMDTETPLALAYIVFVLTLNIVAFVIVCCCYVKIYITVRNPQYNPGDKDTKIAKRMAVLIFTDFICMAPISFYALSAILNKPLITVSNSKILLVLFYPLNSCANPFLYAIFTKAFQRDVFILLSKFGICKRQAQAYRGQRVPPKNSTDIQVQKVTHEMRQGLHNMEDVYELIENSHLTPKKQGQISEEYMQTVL
Luciferin 4-monooxygenase (Photinus pyralis), sequence (P08659 whole entry, looked up): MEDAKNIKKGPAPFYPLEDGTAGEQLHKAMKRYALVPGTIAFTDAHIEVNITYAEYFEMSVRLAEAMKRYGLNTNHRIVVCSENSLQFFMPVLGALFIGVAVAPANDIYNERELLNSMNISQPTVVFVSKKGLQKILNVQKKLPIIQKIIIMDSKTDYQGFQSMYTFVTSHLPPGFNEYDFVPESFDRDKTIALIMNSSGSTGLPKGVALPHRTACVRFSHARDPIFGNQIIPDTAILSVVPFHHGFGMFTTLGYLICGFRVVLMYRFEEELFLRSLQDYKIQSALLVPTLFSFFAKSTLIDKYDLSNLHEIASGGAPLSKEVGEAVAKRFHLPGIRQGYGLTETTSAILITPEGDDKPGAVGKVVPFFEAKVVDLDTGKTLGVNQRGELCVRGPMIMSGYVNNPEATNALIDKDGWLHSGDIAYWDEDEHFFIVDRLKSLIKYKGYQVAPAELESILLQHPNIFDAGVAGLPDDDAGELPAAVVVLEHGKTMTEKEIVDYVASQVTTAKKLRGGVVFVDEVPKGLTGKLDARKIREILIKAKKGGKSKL

Structure (SMILES)	Potency [1]	Potency [2]	Potency [3]	Potency [4]	Potency [5]	Potency [6]	Potency [7]	Potency [8]	Potency [9]	Potency [10]	activity change, positive = activation [11]	Potency [12]	Potency [13]	Potency [14]	Potency [15]	Potency [16]	Potency [17]	Potency [18]	Potency [19]	Potency [20]
COc1cccc2c1C(=O)c1c(O)c3c(c(O)c1C2=O)C[C@@](O)(C(=O)CO)C[C@@H]3O[C@H]1C[C@H](N)[C@H](O[C@@H]2CCCCO2)[C@H](C)O1	9.44 µM (active)	7.5 µM (active)	8.41 µM (active)	0.944 µM (active)	inactive	inactive	0.422 µM (active)	inactive	12 µM (active)	4.22 µM (active)	-55.4% [at 42.5 µM]	2.13 µM (active)	0.239 µM (active)	inactive	1.9 µM (active)					
CC/C(=C(\c1ccc(O)cc1)c1ccc(OCCN(C)C)cc1)c1ccccc1	68.7 µM (active)	68.7 µM (active)	68.7 µM (active)		inactive		inactive		55.1 µM (active)	48.7 µM (active)	-78.4%	61.8 µM (active)	19.5 µM (active)	inactive		48.7 µM (active)	90 µM (active)			
CNc1ccc(O)cc1	43.2 µM (active)						inactive		21.8 µM (active)		-69.6%		12.3 µM (active)	inactive		48.5 µM (active)	101 µM (active)	39.8 µM (active)		
[Cl][Au]([Cl])[Cl]	27.3 µM (active)	7.7 µM (active)	3.86 µM (active)			1.72 µM (active)	inactive		3.89 µM (active)	3.06 µM (active)	-67.4%			inactive	8.71 µM (active)	7.7 µM (active)	inactive			
OCCN1CCN(CC/C=C2/c3ccccc3Sc3ccc(C(F)(F)F)cc32)CC1	29.8 µM (active)					29.8 µM (active)	inactive	inactive	21.3 µM (active)	29.8 µM (active)	-67.6% [at 42.5 µM]	21.3 µM (active)	19 µM (active)	inactive	15.1 µM (active)	29.8 µM (active)	55.2 µM (active)	inactive	inactive	
N/C(=N\N=C\c1ccc(Cl)cc1)N/N=C/c1ccc(Cl)cc1	33.5 µM (active)	inactive	inactive	inactive	inactive	inactive	inactive	inactive	23.9 µM (active)	29.8 µM (active)	-44.1% [at 42.5 µM]			inactive					inactive	
CCCCCCCC(=O)[O-].CCCCCCCC(=O)[O-].[Zn+2]	inactive	inactive	inactive	inactive	inactive				inactive			inactive	inactive	inactive	inactive	inactive	inactive		inactive	inactive
